Screening results: PubChem BioAssay, National Center for Advancing Translational Sciences (NCATS)
CHX counter = Cycloheximide Counterscreen for Small Molecule Inhibitors of Shiga Toxin; cell reporter, cycloheximide protein synthesis inhibition counterscreen; max response, %; 300,000 compounds, 12% hits; AID 2314, 2010; in the data active = max response mostly above about 13%, no sharp cut-off; inactive = mostly below about 14%; also: read at 38.3 µM for the half of the compounds with a filed dose
Shiga toxin inh = A qHTS for Small Molecule Inhibitors of Shiga Toxin; Vero cells, Shiga toxin protein synthesis inhibition reporter; inhibition, % at 38.7 µM; 290,000 compounds, 9.2% hits; AID 2315, 2010; in the data active = inhibition mostly above about 28%, no sharp cut-off; inactive = mostly below about 43%
Pf growth 96h = Primary qHTS for delayed death inhibitors of the malarial parasite plastid, 96 hour incubation; P. falciparum luciferase reporter growth, 96 h; Potency, µM (highest dose often 28.7 µM), most hits filed as inhibitors; AID 504834, 2011; 320,000 compounds, 6.9% hits
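Delayed-death screen, second-generation endpoint: infected erythrocytes, 2% hematocrit, 0.05% parasitemia final; 96 hours at 37 C, 5% CO2; luciferase detection reagent; luminescence decrease equals reduced growth.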
Pf growth 48h = Primary qHTS for delayed death inhibitors of the malarial parasite plastid, 48 hour incubation; Potency, µM (titrated, usually from 28.7 µM), actives largely listed as inhibitors; 310,000 compounds, 5.9% hits; P. falciparum luciferase growth in erythrocytes, 48 h
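Luciferase-expressing P. falciparum in infected erythrocytes (2% hematocrit, 0.1% parasitemia final) in RPMI 1640/0.5% Albumax were exposed to compound for 48 hours at 37 C, 5% CO2; growth read as luminescence.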
A number is an active result; i = inactive; ? = inconclusive; nt = not tested or not shown; [ ] = another dose, or the depositor's remark. Rows were chosen to be rich in hits. Some 21% of all compounds tested hit in one or more screens of this group. Unless noted, calls follow the shape of the dose curve; as a rule, active = well fitted inhibition curve with a large enough effect; inconclusive = small, poorly fitted or top-dose-only effect, or another doubt; inactive = no such curve, though single readings can be large or run the other way.

SMILES	CHX counter	Shiga toxin inh	Pf growth 96h	Pf growth 48h
Cn1cnc(S(=O)(=O)N2CCN(C(c3ccccc3)c3ccccc3)CC2)c1	i	i	i	?
CC1CCN(CCCNC(=O)CN2CCN(Cc3ccc(Cl)cc3)C2=O)CC1	i	i	i	i
CCOC(=O)CN1C(=O)NC(C)(c2ccc(OC(F)F)cc2)C1=O (stereo unspecified)	i	i	i	i
FC(F)(F)c1cnc(-c2cnc(-c3ccccn3)nc2)c(Cl)c1	i	52	6.6µM	i
Cc1nn(C)c2ncc(C(N)=O)c(Oc3cccnc3)c12	i	i	i	i
CN(C)CCN(C(=O)c1ccc2c(c1)OCCO2)c1nc2cc3c(cc2s1)OCO3	55.1	i	i	i
CCN(CC)S(=O)(=O)c1ccc(C(=O)NNC(=O)C2CCN(S(=O)(=O)c3ccc(Cl)cc3)CC2)cc1	i	i	?	i
COc1ccc2c(c1)CC/C2=N\NC(=O)c1ccccc1	64	75	i	i
COc1c(C)c2c(c(O)c1CC=C(C)CCC(=O)OCCN1CCOCC1)C(=O)OC2	i	i	i	9.5µM
Cc1c(Cl)cccc1NC(=O)c1cc(-c2ccccc2O)n[nH]1	18	i	?	nt
O=C(CCS(=O)(=O)c1cccs1)N1CCCC1	18	63	i	i
CC(C)(C)OC(=O)N/N=C/c1ccc(Br)cc1	40	105	i	i
Cc1ccccc1CN1C(=O)Nc2ccccc2C(=O)N1C(C)(C)C	i	i	nt	i
CC(C)(C)NC(=O)COc1coc(CN2CCN(C(=O)c3ccco3)CC2)cc1=O	nt	nt	i	i
NC(N)=Nc1nc2ccc([N+](=O)[O-])cc2[nH]1	9.4	i	4.15µM	8.28µM
COc1ccc(OC)c(C(c2nnnn2C2CCCC2)N2CCN(c3ccccc3F)CC2)c1 (stereo unspecified)	i	i	?	4.15µM
C/C(=N\Nc1nc2c(s1)CCCC2)c1ccccc1	43	143	nt	?
CSCc1ccc(C(=O)N2CCC(N3CCC(C(=O)NC(C)C)CC3)CC2)o1	i	i	i	i
Cc1cccc(OCCn2c(=O)sc3ccccc32)c1	35.8	79.1	i	i
Cc1cc(C)cc(NC(=O)C(Sc2ncnc3ccccc23)c2ccccc2)c1 (stereo unspecified)	i	i	3.3µM	12µM
O=c1c(Cl)c(N2CCOCC2)cnn1-c1nc2ccccc2[nH]1	24	73	i	i
COC(=O)c1ccc(-n2c(C)cc(C(=O)COC(=O)CC3Sc4ccccc4NC3=O)c2C)cc1 (stereo unspecified)	20.7	26.0	?	i
COc1cccc(CC(=O)Nc2nc3ccccc3[nH]2)c1	24	i	i	i
COc1ccccc1OCCNC(=O)c1ccc(Br)cc1	36	62	?	i
Cc1ccc(NC(=O)Cn2c(=S)[nH]c3ccccc32)cc1	22	i	?	i
SMILES	CHX counter	Shiga toxin inh	Pf growth 96h	Pf growth 48h
O=C(COc1ccc(S(=O)(=O)N2CCCCC2)cc1)Nc1ccccc1F	i	i	i	11.7µM
O=C(CCN1C(=O)/C(=C/c2ccccc2Cl)SC1=S)NC1C=CS(=O)(=O)C1 (stereo unspecified)	i	i	?	i
CN(CC(=O)NC1CC1)S(=O)(=O)c1cc(Cl)ccc1Cl	i	i	5.22µM	4.15µM
COc1ccc(NC(=O)CSCC(=O)N(C)Cc2cccc(OC)c2OC)cc1	nt	nt	i	i
O=C(NC(Cc1ccccc1)C(=O)O)/C(=C/c1cccc([N+](=O)[O-])c1)NC(=O)c1cccc(Br)c1 (stereo unspecified)	i	i	?	i
COC(=O)c1c(-c2ccc3ccccc3c2)csc1NC(=O)Cc1ccc(OC)c(OC)c1	i	i	9.3µM	8.3µM
COc1ccc(S(=O)(=O)N2CCC(C(=O)Nc3cccc(Cl)c3)CC2)cc1OC	i	i	?	i
COc1cc(S(=O)(=O)NCC2COCCO2)ccc1-n1cnnn1 (stereo unspecified)	i	i	11.7µM	i
CC(=O)Nc1ccc(N(C(=O)CNC(=O)c2ccco2)C(C(=O)NCc2ccco2)c2ccccc2)cc1 (stereo unspecified)	i	i	i	i
COc1cc(/C=N/NC(=O)c2ccncc2)ccc1OCC(=O)Nc1ccc(C)c(C)c1	13	i	i	i
CN(Cc1ccccc1F)c1nc(-c2cccnc2)nc2ccccc12	i	i	?	?
CCCOc1ccc(N2C(=O)CC(SC(=N)N3N=C(c4ccccc4)CC3c3ccccc3)C2=O)cc1 (stereo unspecified)	i	i	i	2.3µM
CC1CCCN(C(=O)Cn2nnc(-c3ccc(S(C)(=O)=O)cc3)n2)C1 (stereo unspecified)	i	i	i	i
CCCCCCC(=O)N(O)C1CC(=O)N(Cc2ccccc2)C1=O (stereo unspecified)	i	i	nt	5.86µM
CCCNCc1cc(OC)c(OCc2ccccc2)cc1Br	i	i	i	i
CC1CCCN(C(=O)c2ccc(Br)c(S(=O)(=O)N3CCOCC3)c2)C1 (stereo unspecified)	nt	nt	?	i
COc1ccc(N2CCN(C(c3cccc(OC)c3OC)c3nnnn3C3CCCC3)CC2)cc1 (stereo unspecified)	i	i	i	?
Cc1ccc(CNC(=O)CCS(=O)(=O)c2ccc(Br)cc2)cc1	i	i	?	i
CCOc1ccc(C(=O)N2CCSC2=S)cc1	i	i	i	i
COc1ccc(CCN2CC(C(=O)NCCc3cccnc3)CCC2=O)cc1 (stereo unspecified)	i	i	?	i
Cc1ccc(-c2nnc(SCC(=O)N/N=C/c3ccc(C)s3)n2-c2ccccc2)cc1	i	i	i	i
COc1ccc2sc(NC(=O)c3ccco3)nc2c1	22.7	i	i	i
O=C1C2C(C(=O)N1/N=C/c1cccc([N+](=O)[O-])c1)C1C=CC2C12CC2 (stereo unspecified)	52	75	i	i
COc1ccc(Nc2nccc3c2nnn3C)cc1	45.4	96.8	i	i
CC(C)c1cc2c(c(O)c1O)[C@@]1(C(=O)O)CCCC(C)(C)[C@@H]1CC2	i	i	nt	nt
SMILES	CHX counter	Shiga toxin inh	Pf growth 96h	Pf growth 48h
CCN(CC)CC#CCC(O)(c1ccccc1)c1ccccc1	i	i	i	?
CN(C)S(=O)(=O)c1ccc(C(=O)Nc2ccccc2C(=O)O)cc1	i	i	13.1µM	i
Cc1ccc(C(=O)Nc2cccc(S(=O)(=O)N(C)c3ccccc3)c2)o1	nt	nt	13µM	8.3µM
COc1ccc(CNCc2ccc3c(c2)OCO3)c(OC)c1OC	i	i	?	i
COCCN(C(=O)CSc1nnc(-c2ccco2)n1C)c1c(N)n(CC(C)C)c(=O)[nH]c1=O	nt	nt	i	i
O=C(CSc1nnc(CNC(=O)c2ccco2)o1)Nc1ccccc1	i	i	i	i
Cn1nc(C(=O)OCC(=O)Nc2ccc(S(N)(=O)=O)cc2)c2ccccc2c1=O	i	i	i	i
COc1cc(NC(=O)CCS(=O)(=O)c2ccc3c(c2)n(C)c(=O)c(=O)n3C)cc(OC)c1	i	i	?	i
COCc1c(Br)c(C)nc2sc3c(=O)[nH]nnc3c12	i	i	i	i[0.00184 µM]
COc1ccc(-c2ccc(C3C4C=CCCC4(C)C(=O)N3Cc3ccccc3)c(F)c2)cc1 (stereo unspecified)	i	i	nt	nt
COCc1c(C(=O)NC2CCCCC2)sc2cccc(F)c12	nt	nt	i	i
COCCN1CCN(Cc2nc(C3(c4ccc(C)cc4)CCCC3)no2)CC1	i	i	10.4µM	i
CCC(Sc1nnc(-c2ccco2)n1C)C(=O)Nc1nnc(C)s1 (stereo unspecified)	i	i	i	i
CCOc1ccc(CN(C)CCc2ccccn2)cc1	i	i	i	i
